Compound activity: PubChem BioAssay, National Center for Advancing Translational Sciences (NCATS)
Shown are actives, neighbours in structure and some others; about 5.7% of the full set was active somewhere.
KB-3-1 tox: qHTS assay for MDR1-selective chemotherapeutics: Primary screen using the parental adenocarcinoma cell KB-3-1; AID 1347075, 2019; KB-3-1 viability, CellTiter-Glo ATP luminescence, 72 h; 1.4% of 400,000 active; Potency, µM (highest dose often 46.1 µM), usual class: cytotoxic; further: potency means the concentration at half of the fitted maximal effect; nearly all actives have a fitted effect of over 60% in size
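Viability of parental KB-3-1 cells, measured by CellTiter-Glo luminescence, followed a 72 h incubation at 37 °C with pinned compounds in phenol-red-free DMEM containing 10% FBS.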
Nrf2 inh: Nrf2 qHTS screen for inhibitors; 2.1% of 360,000 active; Potency, µM (doses to about 46 µM), for the others: top-dose activity change, negative = inhibition, usual class: inhibitors; A549 ARE-Fluc reporter, luciferase luminescence, 18-24 h; further: potency means the concentration at half of the fitted maximal effect; nearly all actives have a fitted effect of over 60% in size
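Reporter: ARE-Fluc in A549. Exposure: 18-24 h, 37 °C, 5% CO2, 5% FBS OPTI-MEM. Readouts: fluorescent cytotoxicity (CellTiter-Fluor), then luminescent Nrf2 signal after BugLite.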
Giardia killer: Small Molecules that selectively kill Giardia lamblia: qHTS. Giardia lamblia trophozoite viability. activity change, % at 7.66 µM, hits read low. 0.15% of 340,000 active; in the data active means activity change below about -80%; inconclusive means between about -30% and that limit;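 further: parasites exposed to compound for two days anaerobically before the ATP read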
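Compounds were tested on trophozoites seeded at 100 cells/well and held 48 hrs at 37 deg C anaerobically. An ATP-based luminescent kit measured the remaining live cells.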
KB-V1 MDR tox: qHTS assay for MDR1-selective chemotherapeutics: Primary screen using the drug-selected MDR subline cells KB-V1; KB-V1 MDR cells viability, CellTiter-Glo, 72 h; Potency, µM (top dose mostly 46.1 µM), most hits filed as cytotoxic; 3.4% of 400,000 active; AID 1347076, 2019; further: potency means the concentration at half of the fitted maximal effect; nearly all actives have a fitted effect of over 60% in size
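qHTS viability screen in drug-selected KB-V1 MDR cells: 72 h compound treatment at 37 degrees C, ATP luminescence end point.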
A549 viability: Nrf2 qHTS screen for inhibitors: counterscreen for cytotoxicity | A549 ARE-Fluc cells, CellTiter-Fluor viability, 18-24 h | Potency, µM (doses to about 46 µM), for inactives: at the top dose activity change, negative = cytotoxicity, usual class: inhibitors | 0.16% of 390,000 active; further: potency means the concentration at half of the fitted maximal effect
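A549 ARE_Fluc cells in 5% FBS OPTI-MEM were exposed to compounds in concentration-response for 18-24 h at 37 deg C. Viability was read by CellTiter-Fluor fluorescence (Ex 405/Em 525) after 30 min, before the luciferase read.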
PI4K2A inh: qHTS for small molecular inhibitors of PI4K2A | activity change, negative = inhibition, % at 76.9 µM | purified PI4K2A, ADP-Glo luminescence, 1 h; hits give low values | 0.13% of 420,000 active; in the data active means activity change below about -50%; inconclusive means mostly about -30% to -49%;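 further: -100% = wells without enzyme as full effect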
Target sequence (Q9BTU6 whole entry, looked up): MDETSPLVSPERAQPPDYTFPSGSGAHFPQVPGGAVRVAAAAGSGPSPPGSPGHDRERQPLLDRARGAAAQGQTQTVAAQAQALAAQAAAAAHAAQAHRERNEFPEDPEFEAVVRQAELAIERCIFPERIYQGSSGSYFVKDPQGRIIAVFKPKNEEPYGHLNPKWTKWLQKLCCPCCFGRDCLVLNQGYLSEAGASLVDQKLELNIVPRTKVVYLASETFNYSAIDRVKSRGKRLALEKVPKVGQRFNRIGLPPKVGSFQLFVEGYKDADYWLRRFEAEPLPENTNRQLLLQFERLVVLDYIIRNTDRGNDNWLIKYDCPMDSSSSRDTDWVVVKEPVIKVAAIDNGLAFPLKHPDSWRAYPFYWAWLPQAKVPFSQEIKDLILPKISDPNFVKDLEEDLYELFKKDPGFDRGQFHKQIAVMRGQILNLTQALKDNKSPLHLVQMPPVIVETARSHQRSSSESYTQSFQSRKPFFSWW
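Compounds are screened against recombinant PI4K2A using PI as substrate and ATP, the latter dispensed at 300 microM. Reactions run one hour at ambient temperature before ADP-Glo detection; full inhibition defined by wells lacking enzyme.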
Active calls of the source: *; i = inactive; ? = inconclusive; / = no result shown. Unless noted, the call rests on the fitted dose curve; in most records, active means well fitted curve in the direction sought with a large enough effect; inconclusive means small, poorly fitted or top-dose-only effect, or another doubt; inactive means no such curve, though single readings can be large; an effect the other way counts as inactive or inconclusive. Unless noted, on the % scale 0 is the no-effect control and ±100 the full control effect.

SMILES	KB-3-1 tox	Nrf2 inh	Giardia killer	KB-V1 MDR tox	A549 viability	PI4K2A inh
CCC(C(=O)NCCc1ccc(Cl)cc1)n1ccc2cc(S(=O)(=O)N3CCCCC3)ccc21 (stereo not given)	?	?	/	i	-9%	-2
COC(=O)C1CN(CCc2ccccc2)CCS(=O)(=O)N1Cc1ccc(C)cc1 (stereo not given)	/	/	/	/	/	2
COc1cc(OC)c2ccc(=O)oc2c1C(CC(=O)N1CCCC1)c1ccc2c(c1)OCO2 (stereo not given)	i	3%	8	i	-19%	-3
Cc1cc(/C=C/c2nc3ccccc3s2)ccc1N(C)C	i	/	/	i	/	/
COc1ccc(-c2cnc3c(NC=O)cc(-c4ccc(S(C)(=O)=O)cc4)cn23)cc1OC	?	/	/	i	/	-3
CC(C)CCNC(=S)Nc1ccc(Br)cc1	?	?	9	18µM*	-4%	2
CC(=O)Oc1c(I)cc(I)cc1C(=O)Nc1ccc(Cl)cc1	23µM*	23µM*	-6	16µM*	?	3
Cc1nn(-c2ccccc2)c(C)c1NC(=O)COc1ccc(Br)cc1Cl	15µM*	?	-12	?	-12%	4
Nc1ccc(C(=O)OCC(=O)N2c3ccccc3Sc3ccccc32)cc1[N+](=O)[O-]	?	?	-15	6.5µM*	-15%	0
Fc1ccc(NC(=S)Nc2ccccc2OC(F)F)cc1Cl	?	?	-16	16µM*	-2%	-2
Cc1ccc(C(c2nnnn2CCc2ccccc2)N2CCSCC2)cc1 (stereo not given)	i	-7%	3	?	0%	2
FC(F)(F)c1ccc(Cl)c(Nc2nnc(-c3ccncc3)s2)c1	i	/	/	i	/	/
Cc1cccc(C#N)c1NC1=CC(=O)CC(C)(C)C1	i	-9%	-7	i	-9%	7
CCOc1ccc(NC(=O)C[n+]2ccc(N(C)C)cc2)cc1	10µM*	?	-8	i	-2%	-2
CCOC(=O)c1ccc(NC(=O)Cn2ncc(Cl)c(Cl)c2=O)cc1	?	?	-23	?	1%	-15
S=C(Nc1cccc(Cl)c1)N(CCCN1CCCC1)Cc1cccn1Cc1ccc(Cl)cc1	?	4%	-5	12µM*	-3%	2
Cc1ccnc(Nc2nc(-c3c(C)nc4sccn34)cs2)c1	?	21µM*	0	?	-12%	4
CCCC/C=C1/[C@@H](CC)N(Cc2ccc(OC)cc2OC)C2=N[C@@H](c3ccccc3)CC(=O)N21	/	/	/	/	/	-1
O=C(NCCC1=CCCCC1)C1CCN(S(=O)(=O)c2ccccc2[N+](=O)[O-])CC1	/	/	/	/	/	1
Cc1ccc(S(=O)(=O)C2(C(=O)N3CCCCCC3)CC2)cc1	i	17%	-4	23µM*	-1%	1
CN(C)CCNc1ccc(-c2nn(C)c(=O)c3ccccc23)cc1[N+](=O)[O-]	?	13%	7	23µM*	1%	3
CCCc1cc(=O)[nH]c(SCc2cc(=O)oc3cc(C)c(C(C)C)cc23)n1	i	8%	3	21µM*	9%	-3
Cc1nn(C)c(Oc2cccc(Cl)c2)c1C(=O)Nc1ccc(F)cc1	i	/	28	15µM*	7%	-9
COc1cccc(C(=O)Nc2cccc(C(=O)N3CCOCC3)c2)c1	i	2%	-3	i	4%	-2
CC(C)(C)c1ccccc1Nc1nc(C#N)nc(NC2CCCC2)n1	/	?	/	/	-29%	/
SMILES	KB-3-1 tox	Nrf2 inh	Giardia killer	KB-V1 MDR tox	A549 viability	PI4K2A inh
O=C(C1CCN(S(=O)(=O)c2ccc(-n3cnnn3)cc2)CC1)N1CCN(c2ccccc2)CC1	i	21%	12	i	4%	2
COc1ccc2cc(/C=C/C(=O)N3CCN(CC(=O)N4CCCCCC4)CC3)ccc2c1	i	21µM*	-26	15µM*	-15%	0
COc1ccccc1Nc1nn2c(=O)c3ccc(C(=O)NCCCOC(C)C)cc3nc2s1	i	-19%	/	i	-6%	-1
CCc1nnc(NC(=O)CSc2nnc(-c3cc4ccccc4cc3O)n2CC)s1	i	-6%	17	i	-1%	2
COc1ccc(-c2nnc(SCC(=O)N(C)Cc3ccccc3)o2)cc1OC	i	23µM*	/	i	-13%	-5
N#CN1CCC(NC(=O)c2cccc(F)c2)CC1	/	4%	/	/	-2%	/
COc1ccc(-c2c3c(nc4sc5c(Cl)nc(C)nc5c24)CCC3)cc1	7.3µM*	2%	-4	?	-1%	13
COc1ccc2c(c1)Cc1sc(NC(=O)c3cccc(C)c3)nc1-2	/	21µM*	/	/	-13%	-54*
CC(c1ccc(NC(=O)OC(C)(C)C)cc1)c1cn(C)c2ccccc12 (stereo not given)	/	/	/	/	/	-1
CCCCn1c(SCC(=O)Nc2ccc(OC)cc2)nc2ccc(N3CCOCC3)cc2c1=O	i	-13%	-2	i	-20%	2
CCN(CCC(=O)Nc1ccc(Br)c(C)c1)Cc1ccccc1	?	/	7	?	-2%	5
Cc1ccc(-n2nc3c(=O)n(C(C)C(=O)NCc4ccccc4C)nc(C)c3c2C)cc1 (stereo not given)	15µM*	5.2µM*	/	i	-9%	-2
CC(C)(C)NC(=O)CC1C[C@H](C(=O)N2CCCCC2)[C@@]2(C)c3[nH]c4ccccc4c3CCN2C1=O (stereo not given in full)	i	-6%	-3	i	6%	-59*
Clc1ccc(Nc2nc(NCc3ccco3)nc3nccnc23)cc1	?	12%	16	?	1%	/
Cc1cccc(NC(=S)NCCc2ccccn2)c1	i	5%	4	i	-2%	2
CCC(=O)Nc1cc(-c2cccc(C)c2)nn1-c1ccccc1	i	/	/	i	1%	0
